Test results: PubChem BioAssay (Tox21)
Results filed as inconclusive are left out. The source made the active and inactive calls. Unless noted, the call rests on the fitted dose curve.

Legend:
[1] = Nuclear factor erythroid 2-related factor 2/antioxidant responsive element (Nrf2/ARE) small molecule agonists: qHTS cell viability counter screen in human keratinocytes (AID 1919968; active means well fitted curve in the direction sought with a large enough effect in the repeat runs; an effect the other way counts as inactive or inconclusive; further: nearly all actives have a fitted effect of over 55% in size); details: KeratinoSens HaCaT ARE cells viability, CellTiter-Fluor, 24 h; series mostly up to 92.4 µM
How it was run: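 Cytotoxicity was multiplexed with the Nrf2/ARE luciferase assay in the same wells. Stably transfected HaCaT keratinocytes were treated with test compounds for 23 h at 37 C. Cell viability was then measured by CellTiter-Fluor fluorescence.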

[2] = Nuclear factor erythroid 2-related factor 2/antioxidant responsive element (Nrf2/ARE) small molecule agonists: luciferase reporter gene qHTS assay in human keratinocytes (AID 1919969); details: KeratinoSens HaCaT ARE-luciferase, luminescence, 24 h; series mostly up to 92.4 µM; further: nearly all actives have a fitted effect of over 35% in size
[3] = molecular target: Gonadotropin-releasing hormone receptor (Homo sapiens) (UniProt P30968); assay: Human gonadotropin-releasing hormone receptor (GnRHR) small molecule agonists, calcium flux assay in GnRHR-HEK293 cells (AID 1920063); details: calcium flux fluorescence, agonist mode; series mostly up to 57.6 µM; further: nearly all actives have a fitted effect of over 35% in size
How it was run: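 Agonist activity was measured as intracellular calcium flux in HEK293 cells engineered to stably express human GnRHR. After dye loading for 1 hour at 37 C, compounds in DMSO were added and fluorescence was followed for 3 minutes.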

[4] = molecular target: KiSS-1 receptor (Homo sapiens) (UniProt Q969F8); assay: Human kisspeptin (KISS1R) small molecule agonists, calcium flux assay in KISS1R-HEK293 cells (AID 1920064; active means well fitted curve in the direction sought with a large enough effect in the repeat runs; an effect the other way counts as inactive or inconclusive); details: KISS1R-HEK293, calcium flux fluorescence, agonist; series mostly up to 76.8 µM
How it was run: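 Agonist activity is monitored as intracellular calcium rise in engineered HEK293 cells carrying human KISS1R. Cells are dye-loaded for 1 h at 37 C before compound addition, and fluorescence is recorded for 3 min.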

[5] = G protein-coupled receptor (GPCR) small molecule agonists, calcium flux assay: HEK293 wild type cell line counter screen (AID 1920065); details: HEK293 WT calcium flux, fluorescence, agonist mode; series mostly up to 57.6 µM
How it was run: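 Seed cells, incubate 18 h (37 C, 5% CO2); add calcium dye, 1 h at 37 C; pin-transfer compounds, ATP control or DMSO; read fluorescence 480/540 nm each second for 3 min.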

[6] = p53 small molecule agonists, cell-based qHTS assay with human liver microsomes (AID 1963577); details: HCT-116 p53RE-bla with human liver microsomes, ratio, 16 h; series mostly up to 66 µM;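 further: p53 response element beta-lactamase reporter cells with liver microsomes plus NADPH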
How it was run: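 With metabolic activation: human liver microsomes (0.5 mg/mL final) plus NADPH (0.5 mg/mL final) added alongside compounds to p53RE-bla cells; 16 h 37 C exposure; beta-lactamase read by LiveBLAzer fluorescence.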

[7] = p53 small molecule agonists, cell-based qHTS assay with rat liver microsomes (AID 1963578); details: HCT-116 p53RE-bla, beta-lactamase ratio, 16 h; series mostly up to 66 µM
How it was run: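 Metabolic activation by rat liver microsomes and NADPH, each 0.5 mg/mL final, added right after compounds to p53RE-bla reporter cells (4,000/well, plated 5 h earlier). 16 h at 37 C, then LiveBLAzer substrate for 2 h at room temperature in the dark; fluorescence read-out.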

[8] = p53 small molecule agonists, cell-based qHTS assay with human liver microsomes: qHTS cell viability counter screen (AID 1963579); details: p53RE-bla HCT-116 viability, ATP luminescence, 16 h, HLM; series mostly up to 66 µM; further: nearly all actives have a fitted effect of over 45% in size
How it was run: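 Metabolic activation used human liver microsomes and NADPH, both 0.5 mg/mL final, over 16 hours at 37 C on p53RE-bla cells (4,000/well). Cytotoxicity measured by CellTiter-Glo luminescence, 30 min at room temperature.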

[9] = p53 small molecule agonists, cell-based qHTS assay with rat liver microsomes: qHTS cell viability counter screen (AID 1963580); details: p53RE-bla HCT-116 + rat microsomes, ATP viability, 16 h; series mostly up to 66 µM; further: nearly all actives have a fitted effect of over 45% in size
How it was run: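 Rat liver microsome (0.5 mg/mL final) and NADPH (0.5 mg/mL final) co-incubation with compounds for 16 h at 37 C on HCT-116 p53RE-bla cells; cytotoxicity taken from intracellular ATP luminescence.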

[10] = p53 small molecule agonists, cell-based qHTS assay: qHTS cell viability counter screen (AID 1963581); details: p53RE-bla HCT-116 viability, ATP luminescence, 16 h; series mostly up to 66 µM; further: nearly all actives have a fitted effect of over 45% in size
How it was run: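 Viability was counter-screened in parallel with the p53 agonist reporter by measuring intracellular ATP luminescence in the same HCT-116 p53RE-bla wells after 16 h compound treatment at 37 C.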

[11] = p53 small molecule agonists, cell-based qHTS assay (AID 1963582; active means well fitted activation curve with a large enough effect in the signal ratio in the repeat runs, not every such curve was filed as active; the % refers to the signal ratio); details: HCT-116 p53RE-bla reporter, beta-lactamase FRET ratio, 16 h; series mostly up to 66 µM
How it was run: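 Cells carrying a p53-responsive bla reporter are treated with test compounds for 16 h at 37 C; beta-lactamase activity is then detected with LiveBLAzer B/G FRET substrate after 2 h at room temperature.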

[12] = molecular target: 5-hydroxytryptamine receptor 2A (Homo sapiens) (UniProt P28223); assay: 5-hydroxytryptamine receptor 2A (HTR2A) small molecule antagonists, cell-based qHTS assay (AID 1963586); details: HTR2A-CHO cells, DOI-induced calcium flux, fluorescence; series mostly up to 61.5 µM; further: nearly all actives have a fitted effect of over 45% in size
How it was run: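 CHO cells stably expressing human HTR2A were plated for 18 h at 37 C, then loaded with calcium dye for 1 h. Compounds were preincubated 5 min at room temperature before DOI (4 nM solution) was added. Kinetic fluorescence was read for 3 min.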

[13] = molecular target: 5-hydroxytryptamine receptor 2A (Homo sapiens) (UniProt P28223); assay: 5-hydroxytryptamine receptor 2A (HTR2A) small molecule agonists, cell-based qHTS assay (AID 1963587); details: HTR2A-CHO cells, calcium flux fluorescence, agonist mode; series mostly up to 76.8 µM; further: nearly all actives have a fitted effect of over 30% in size
How it was run: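 Kinetic calcium-flux fluorescence (2 min, 1 sec intervals) after compound addition in agonist mode. HTR2A-CHO cells were cultured 18 h, then dye-loaded 1 h at 37 C.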

[14] = molecular target: Muscarinic acetylcholine receptor M1 (Homo sapiens) (UniProt P11229); assay: Cholinergic receptor muscarinic 1 (CHRM1) small molecule antagonists, cell-based qHTS assay (AID 1963588); details: CHRM1-CHO antagonist mode, calcium flux fluorescence; series mostly up to 61.5 µM; further: nearly all actives have a fitted effect of over 40% in size
How it was run: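 Compounds were tested at 15 concentrations in three independent runs. Dye-loaded CHRM1-CHO cells were exposed 5 min at room temperature before stimulation by acetylcholine added at 50nM. Intracellular calcium was read kinetically on FDSS for 3 min.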

[15] = molecular target: Muscarinic acetylcholine receptor M1 (Homo sapiens) (UniProt P11229); assay: Cholinergic receptor muscarinic 1 (CHRM1) small molecule agonists, cell-based qHTS assay (AID 1963589); details: CHRM1-CHO cells, agonist mode, calcium flux fluorescence; series mostly up to 76.8 µM; further: nearly all actives have a fitted effect of over 35% in size
How it was run: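 Cells were plated and incubated 18 h at 37 C/5% CO2, loaded with calcium dye for 1 h at 37 C, then treated with compounds in DMSO. Fluorescence was recorded kinetically at 1 sec intervals.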

[16] = cAMP Responsive Elements (CRE) small molecule agonists, cell-based qHTS assay (AID 1963590); details: CRE-bla HEK293T, beta-lactamase FRET ratio, 3 h; series mostly up to 92.4 µM
How it was run: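 Cells carrying a CRE-driven beta-lactamase reporter (HEK 293T) are seeded, incubated overnight (18 h), and treated with test compounds for 3 h at 37 C; reporter activity is then detected with a FRET substrate after 2 h at room temperature.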

[17] = cAMP Responsive Elements (CRE) small molecule antagonists, cell-based qHTS assay (AID 1963591; active means well fitted inhibition curve with a large enough effect in the signal ratio in the repeat runs, not every such curve was filed as active; the % refers to the signal ratio); details: CRE-bla HEK293T, beta-lactamase FRET ratio; series mostly up to 92.4 µM
How it was run: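 Cells (CRE-bla HEK 293T, DMEM with 10% dialyzed FBS and 25 mM HEPES) are seeded and incubated 18 h. Compounds are added with NKH477 agonist at 0.25 uM final for 3 h, then FRET substrate for 2 h.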

[18] = molecular target: D(2) dopamine receptor (Homo sapiens) (UniProt P14416); assay: Dopamine D2 receptor (DRD2) small molecule agonists, cell-based qHTS assay (AID 1963594); details: HEK293-DRD2 cAMP HTRF, agonist mode, 30 min; series mostly up to 92.4 µM; further: nearly all actives have a fitted effect of over 35% in size
How it was run: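 cAMP accumulation in DRD2-HEK293 cells measured by HTRF after 1 h detection; compounds added 10 min before NKH477 (200nM […]) forskolin-analogue stimulation, 30 min at room temperature, with Ro20-1724 present at 0.1 mM final.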

[19] = molecular target: D(2) dopamine receptor (Homo sapiens) (UniProt P14416); assay: Dopamine D2 receptor (DRD2) small molecule antagonists, cell-based qHTS assay (AID 1963595; active means well fitted inhibition curve with a large enough effect in the signal ratio in the repeat runs, with a control signal flat; the % refers to the signal ratio); details: HEK293-DRD2 cAMP HTRF antagonist mode; series mostly up to 92.4 µM
How it was run: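 In this cell-based antagonist screen, compounds act for 10 min at room temperature before a 30 min challenge with 12 nM quinpirole and 200 nM NKH477. cAMP is quantified by HTRF competition in DRD2-HEK293 cells containing 0.1 mM Ro20-1724.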

[20] = molecular target: Beta-2 adrenergic receptor (Homo sapiens) (UniProt P07550); assay: Adrenergic beta2 receptor (ADRB2) small molecule antagonists, cell-based qHTS assay (AID 1963592); details: CHO-ADRB2 cells, isoproterenol-stimulated cAMP HTRF ratio, 0.5 h; series mostly up to 92.4 µM; further: nearly all actives have a fitted effect of over 50% in size
How it was run: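 Assay format: CHO-ADRB2 cells, 18-20hr seeding at 37C/5% CO2, then compound plus 1nM isoproterenol agonist mix for 0.5hr RT. Homogeneous time-resolved fluorescence cAMP detection after 1hr, expressed as 665/615 nm ratio.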

Measured: Potency

Chain of Muscarinic acetylcholine receptor M1 (Homo sapiens) (P11229 whole entry, looked up): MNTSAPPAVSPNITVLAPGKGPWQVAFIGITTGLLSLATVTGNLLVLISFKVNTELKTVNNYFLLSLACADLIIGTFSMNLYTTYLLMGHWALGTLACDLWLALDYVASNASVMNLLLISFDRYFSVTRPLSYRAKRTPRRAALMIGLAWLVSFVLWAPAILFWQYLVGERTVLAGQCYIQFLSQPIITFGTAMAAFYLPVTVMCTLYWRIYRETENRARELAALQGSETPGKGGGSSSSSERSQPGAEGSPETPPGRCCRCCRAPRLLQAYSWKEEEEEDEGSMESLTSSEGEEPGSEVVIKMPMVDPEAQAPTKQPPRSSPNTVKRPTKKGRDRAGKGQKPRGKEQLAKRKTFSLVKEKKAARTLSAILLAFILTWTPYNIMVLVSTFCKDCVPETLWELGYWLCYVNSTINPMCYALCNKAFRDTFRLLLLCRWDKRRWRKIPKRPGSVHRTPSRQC
Chain of Beta-2 adrenergic receptor (Homo sapiens) (P07550 whole entry, looked up): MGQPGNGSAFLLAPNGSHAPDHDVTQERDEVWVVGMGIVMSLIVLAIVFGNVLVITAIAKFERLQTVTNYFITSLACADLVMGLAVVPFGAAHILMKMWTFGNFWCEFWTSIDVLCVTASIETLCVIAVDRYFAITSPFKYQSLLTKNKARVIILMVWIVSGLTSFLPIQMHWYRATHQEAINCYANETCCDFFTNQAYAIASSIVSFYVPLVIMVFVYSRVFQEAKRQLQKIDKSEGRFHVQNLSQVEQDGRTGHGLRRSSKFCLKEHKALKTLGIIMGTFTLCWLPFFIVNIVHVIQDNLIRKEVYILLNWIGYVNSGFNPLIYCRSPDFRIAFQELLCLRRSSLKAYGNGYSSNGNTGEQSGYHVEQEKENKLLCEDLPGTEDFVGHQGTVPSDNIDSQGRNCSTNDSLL
Chain of KiSS-1 receptor (Homo sapiens) (Q969F8 whole entry, looked up): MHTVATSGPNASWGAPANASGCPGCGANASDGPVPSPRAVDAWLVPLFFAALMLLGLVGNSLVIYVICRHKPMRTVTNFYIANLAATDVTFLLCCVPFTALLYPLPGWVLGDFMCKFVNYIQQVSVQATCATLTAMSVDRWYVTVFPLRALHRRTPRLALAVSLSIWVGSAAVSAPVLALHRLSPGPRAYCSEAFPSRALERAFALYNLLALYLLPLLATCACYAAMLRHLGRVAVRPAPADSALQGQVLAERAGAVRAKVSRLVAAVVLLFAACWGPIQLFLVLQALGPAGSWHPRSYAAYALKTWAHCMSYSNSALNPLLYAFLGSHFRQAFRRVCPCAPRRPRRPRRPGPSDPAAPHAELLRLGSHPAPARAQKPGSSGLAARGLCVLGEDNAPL
Chain of D(2) dopamine receptor (Homo sapiens) (P14416 whole entry, looked up): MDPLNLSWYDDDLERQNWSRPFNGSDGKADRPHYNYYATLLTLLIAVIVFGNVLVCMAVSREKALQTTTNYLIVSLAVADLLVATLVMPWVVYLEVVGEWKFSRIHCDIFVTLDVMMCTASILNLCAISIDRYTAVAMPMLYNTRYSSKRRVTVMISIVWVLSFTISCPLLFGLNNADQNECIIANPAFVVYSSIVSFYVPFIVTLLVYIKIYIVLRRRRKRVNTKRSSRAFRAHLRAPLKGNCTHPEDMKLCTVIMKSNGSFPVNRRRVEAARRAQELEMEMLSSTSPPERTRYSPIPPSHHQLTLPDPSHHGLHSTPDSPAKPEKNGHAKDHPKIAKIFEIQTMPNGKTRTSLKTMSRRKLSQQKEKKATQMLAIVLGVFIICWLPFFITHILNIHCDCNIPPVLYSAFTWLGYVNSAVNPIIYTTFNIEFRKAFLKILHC
Chain of 5-hydroxytryptamine receptor 2A (Homo sapiens) (P28223 whole entry, looked up): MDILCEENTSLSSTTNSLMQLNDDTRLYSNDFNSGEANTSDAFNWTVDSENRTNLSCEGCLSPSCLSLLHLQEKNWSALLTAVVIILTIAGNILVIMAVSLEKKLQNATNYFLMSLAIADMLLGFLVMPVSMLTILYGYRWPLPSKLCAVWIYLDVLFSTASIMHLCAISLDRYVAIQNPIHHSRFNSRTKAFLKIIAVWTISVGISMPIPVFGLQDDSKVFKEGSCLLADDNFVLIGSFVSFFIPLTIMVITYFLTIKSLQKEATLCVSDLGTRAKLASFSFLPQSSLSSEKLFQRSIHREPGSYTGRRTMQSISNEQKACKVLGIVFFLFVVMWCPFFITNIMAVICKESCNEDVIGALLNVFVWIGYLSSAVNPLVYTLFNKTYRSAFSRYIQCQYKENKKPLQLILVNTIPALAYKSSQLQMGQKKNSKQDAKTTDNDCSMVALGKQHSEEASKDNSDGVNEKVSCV
Chain of Gonadotropin-releasing hormone receptor (Homo sapiens) (P30968 whole entry, looked up): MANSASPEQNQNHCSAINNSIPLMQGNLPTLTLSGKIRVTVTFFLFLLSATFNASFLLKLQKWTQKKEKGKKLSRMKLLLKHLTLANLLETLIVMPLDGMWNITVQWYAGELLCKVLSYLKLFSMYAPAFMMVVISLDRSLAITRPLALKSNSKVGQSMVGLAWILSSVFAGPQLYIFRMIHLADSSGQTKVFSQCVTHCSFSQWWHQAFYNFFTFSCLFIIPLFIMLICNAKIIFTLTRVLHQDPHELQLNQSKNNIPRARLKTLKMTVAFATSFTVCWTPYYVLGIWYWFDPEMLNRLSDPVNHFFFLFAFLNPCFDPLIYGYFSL

COc1cc(S(N)(=O)=O)cc(C(=O)O)c1OC
not listed: [20]
inactive: all other assays above

COC(=O)c1cc(S(N)(=O)=O)ccc1OC
not listed: [19] | [20]
inactive: all other assays above

CCC(=O)Nc1cccc(N)c1
inactive: all assays above

CCOCCOCCOCCO
not listed: [20]
inactive: all other assays above

O=C(Cl)c1ccc(C(=O)Cl)cc1
inactive: all assays above
